PubChem BioAssay (Tox21)
Results filed as inconclusive are left out. The source made the active and inactive calls. Unless noted, the call rests on the fitted dose curve.

How the values were obtained:
[1] = Nuclear factor erythroid 2-related factor 2/antioxidant responsive element (Nrf2/ARE) small molecule agonists: qHTS cell viability counter screen in human keratinocytes (AID 1919968; active means well fitted curve in the direction sought with a large enough effect in the repeat runs; an effect the other way counts as inactive or inconclusive; further: nearly all actives have a fitted effect of over 55% in size)
Summary of the method: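 CellTiter-Fluor fluorescence, read 1 h after reagent, gave viability in the same wells as the ARE-luciferase assay. KeratinoSens cells (1,500/well) had 23 h compound exposure at 37 C/5% CO2 following 5 h plating.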

[2] = target: KiSS-1 receptor (Homo sapiens) (UniProt Q969F8); assay: Human kisspeptin (KISS1R) small molecule agonists, calcium flux assay in KISS1R-HEK293 cells (AID 1920064; active means well fitted curve in the direction sought with a large enough effect in the repeat runs; an effect the other way counts as inactive or inconclusive)
KiSS-1 receptor (Homo sapiens), sequence (Q969F8 whole entry, looked up): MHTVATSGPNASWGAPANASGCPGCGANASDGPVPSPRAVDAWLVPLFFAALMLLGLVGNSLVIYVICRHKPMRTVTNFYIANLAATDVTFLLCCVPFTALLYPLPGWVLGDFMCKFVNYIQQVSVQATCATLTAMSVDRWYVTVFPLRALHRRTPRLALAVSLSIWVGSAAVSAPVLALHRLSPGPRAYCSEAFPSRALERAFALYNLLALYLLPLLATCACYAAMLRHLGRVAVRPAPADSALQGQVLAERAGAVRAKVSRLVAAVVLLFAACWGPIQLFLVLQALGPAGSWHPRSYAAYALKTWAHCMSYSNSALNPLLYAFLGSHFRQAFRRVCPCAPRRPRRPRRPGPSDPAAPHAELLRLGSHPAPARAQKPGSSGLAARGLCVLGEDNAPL
Summary of the method: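 Agonist mode: intracellular calcium rise tracked at 1 s intervals over 3 min (480/540 nm) immediately after compound addition to dye-loaded KISS1R-HEK293 stable cells. Each compound tested at 15 concentrations in triplicate.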

[3] = G protein-coupled receptor (GPCR) small molecule agonists, calcium flux assay: HEK293 wild type cell line counter screen (AID 1920065)
Summary of the method: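 Calcium flux counter screen: compound added in agonist mode at 15 concentrations in triplicate to dye-loaded parental HEK293 cells. Fluorescence (480/540) read kinetically for 3 min; ATP served as positive control.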

[4] = p53 small molecule agonists, cell-based qHTS assay with human liver microsomes (AID 1963577);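 further: p53 response element beta-lactamase reporter cells with liver microsomes plus NADPH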
Summary of the method: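 Metabolically competent format: test substances, human liver microsomes and NADPH (both 0.5 mg/mL final) incubated with p53RE-bla cells 16 h at 37 C. Beta-lactamase reporter signal then quantified by fluorescence.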

[5] = p53 small molecule agonists, cell-based qHTS assay with human liver microsomes: qHTS cell viability counter screen (AID 1963579); further: nearly all actives have a fitted effect of over 45% in size
Summary of the method: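 Tox21 library compounds, delivered from DMSO stocks, were tested on p53RE-bla cells together with 0.5 mg/mL human liver microsomes and 0.5 mg/mL NADPH (final) over 16 h at 37 C; CellTiter-Glo luminescence served as the cytotoxicity measure.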

[6] = p53 small molecule agonists, cell-based qHTS assay: qHTS cell viability counter screen (AID 1963581); further: nearly all actives have a fitted effect of over 45% in size
Summary of the method: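 Counter screen read by CellTiter-Glo luminescence (ATP content, 30 min at room temperature), run in the same wells as the beta-lactamase reporter read. HCT-116 p53RE-bla cells saw compounds for 16 h at 37 C.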

[7] = p53 small molecule agonists, cell-based qHTS assay (AID 1963582; active means well fitted activation curve with a large enough effect in the signal ratio in the repeat runs, not every such curve was filed as active; the % refers to the signal ratio)
Summary of the method: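 Read-out is beta-lactamase FRET fluorescence after 2 h at room temperature with LiveBLAzer B/G substrate. p53 response element-bla cells were treated 16 h at 37 C with compounds in DMSO, added 5 h after seeding.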

[8] = target: 5-hydroxytryptamine receptor 2A (Homo sapiens) (UniProt P28223); assay: 5-hydroxytryptamine receptor 2A (HTR2A) small molecule antagonists, cell-based qHTS assay (AID 1963586); further: nearly all actives have a fitted effect of over 45% in size
5-hydroxytryptamine receptor 2A (Homo sapiens), sequence (P28223 whole entry, looked up): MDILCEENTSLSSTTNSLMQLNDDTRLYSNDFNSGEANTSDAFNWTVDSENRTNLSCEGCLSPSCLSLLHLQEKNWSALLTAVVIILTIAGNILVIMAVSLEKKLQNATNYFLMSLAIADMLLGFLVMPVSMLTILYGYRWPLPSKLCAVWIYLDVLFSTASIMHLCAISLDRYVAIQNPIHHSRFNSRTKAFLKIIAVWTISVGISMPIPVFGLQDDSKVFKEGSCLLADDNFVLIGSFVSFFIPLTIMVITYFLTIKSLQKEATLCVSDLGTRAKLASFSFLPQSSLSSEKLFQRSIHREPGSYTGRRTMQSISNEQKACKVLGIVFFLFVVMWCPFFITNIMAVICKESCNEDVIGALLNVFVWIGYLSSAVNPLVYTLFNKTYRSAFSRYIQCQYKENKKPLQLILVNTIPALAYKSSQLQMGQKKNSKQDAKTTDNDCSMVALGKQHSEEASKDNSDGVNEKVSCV
Summary of the method: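 CHO cells stably expressing human HTR2A were plated for 18 h at 37 C, then loaded with calcium dye for 1 h. Compounds were preincubated 5 min at room temperature before DOI (4 nM solution) was added. Kinetic fluorescence was read for 3 min.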

[9] = target: 5-hydroxytryptamine receptor 2A (Homo sapiens) (UniProt P28223); assay: 5-hydroxytryptamine receptor 2A (HTR2A) small molecule agonists, cell-based qHTS assay (AID 1963587); further: nearly all actives have a fitted effect of over 30% in size
Summary of the method: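 CHO cells stably expressing human HTR2A, plated 18 h, loaded with calcium dye 1 h at 37 C. Agonist mode: compounds added and intracellular calcium fluorescence recorded kinetically for 2 min at 1 sec intervals.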

[10] = target: Muscarinic acetylcholine receptor M1 (Homo sapiens) (UniProt P11229); assay: Cholinergic receptor muscarinic 1 (CHRM1) small molecule antagonists, cell-based qHTS assay (AID 1963588); further: nearly all actives have a fitted effect of over 40% in size
Muscarinic acetylcholine receptor M1 (Homo sapiens), sequence (P11229 whole entry, looked up): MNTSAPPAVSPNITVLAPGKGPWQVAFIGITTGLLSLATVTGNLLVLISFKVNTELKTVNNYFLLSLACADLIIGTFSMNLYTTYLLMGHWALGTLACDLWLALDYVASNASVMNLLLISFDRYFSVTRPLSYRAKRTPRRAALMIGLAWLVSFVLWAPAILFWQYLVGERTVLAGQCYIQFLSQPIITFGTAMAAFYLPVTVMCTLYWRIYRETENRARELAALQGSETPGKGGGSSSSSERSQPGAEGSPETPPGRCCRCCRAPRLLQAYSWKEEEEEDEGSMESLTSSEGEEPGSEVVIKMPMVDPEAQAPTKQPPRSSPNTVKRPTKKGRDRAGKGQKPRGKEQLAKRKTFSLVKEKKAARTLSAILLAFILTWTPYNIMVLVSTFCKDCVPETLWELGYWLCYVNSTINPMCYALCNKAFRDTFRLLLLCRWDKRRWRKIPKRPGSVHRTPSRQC
Summary of the method: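 Compounds were tested at 15 concentrations in three independent runs. Dye-loaded CHRM1-CHO cells were exposed 5 min at room temperature before stimulation by acetylcholine added at 50nM. Intracellular calcium was read kinetically on FDSS for 3 min.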

[11] = target: Muscarinic acetylcholine receptor M1 (Homo sapiens) (UniProt P11229); assay: Cholinergic receptor muscarinic 1 (CHRM1) small molecule agonists, cell-based qHTS assay (AID 1963589); further: nearly all actives have a fitted effect of over 35% in size
Summary of the method: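 Agonist-mode calcium-flux screen: compounds at 15 concentrations, three independent runs, were pin-transferred onto dye-loaded human CHRM1-CHO cells. Fluorescence was then recorded kinetically every second over minutes.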

[12] = cAMP Responsive Elements (CRE) small molecule agonists, cell-based qHTS assay (AID 1963590)
Summary of the method: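 Agonist mode: compound added to CRE-bla HEK 293T cells (2,000/well, 18 h after plating) for 3 h at 37 C/5% CO2. Reporter activity detected via FRET beta-lactamase substrate, 2 h room-temperature loading.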

[13] = cAMP Responsive Elements (CRE) small molecule antagonists, cell-based qHTS assay (AID 1963591; active means well fitted inhibition curve with a large enough effect in the signal ratio in the repeat runs, not every such curve was filed as active; the % refers to the signal ratio)
Summary of the method: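 Antagonist mode: compounds are added alongside the adenylyl cyclase activator NKH477 (0.25 uM final) to CRE-bla HEK293T cells for 3 h. LiveBLAzer FRET substrate, 2 h at room temperature, reports bla expression.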

[14] = target: Beta-2 adrenergic receptor (Homo sapiens) (UniProt P07550); assay: Adrenergic beta2 receptor (ADRB2) small molecule antagonists, cell-based qHTS assay (AID 1963592); further: series mostly up to about 92 µM; nearly all actives have a fitted effect of over 50% in size
Beta-2 adrenergic receptor (Homo sapiens), sequence (P07550 whole entry, looked up): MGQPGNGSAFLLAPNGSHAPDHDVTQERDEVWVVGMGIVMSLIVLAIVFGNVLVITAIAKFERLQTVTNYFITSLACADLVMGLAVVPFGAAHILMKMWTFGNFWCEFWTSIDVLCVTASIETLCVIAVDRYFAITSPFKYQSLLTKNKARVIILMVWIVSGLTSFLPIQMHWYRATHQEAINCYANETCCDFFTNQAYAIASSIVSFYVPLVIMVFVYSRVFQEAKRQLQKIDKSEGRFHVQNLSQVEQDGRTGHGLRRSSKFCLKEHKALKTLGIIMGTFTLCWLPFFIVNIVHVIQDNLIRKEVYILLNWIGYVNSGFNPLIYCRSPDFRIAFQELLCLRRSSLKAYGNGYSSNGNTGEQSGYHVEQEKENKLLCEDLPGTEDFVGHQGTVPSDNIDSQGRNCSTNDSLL
Summary of the method: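 Assay format: CHO-ADRB2 cells, 18-20hr seeding at 37C/5% CO2, then compound plus 1nM isoproterenol agonist mix for 0.5hr RT. Homogeneous time-resolved fluorescence cAMP detection after 1hr, expressed as 665/615 nm ratio.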

[15] = target: Beta-2 adrenergic receptor (Homo sapiens) (UniProt P07550); assay: Adrenergic beta2 receptor (ADRB2) small molecule agonists, cell-based qHTS assay (AID 1963593);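 further: CHO cells stably overexpressing human ADRB2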
Summary of the method: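 CHO cells stably over-expressing ADRB2 were plated overnight at 37C, then dosed with compounds plus a stimulation mix containing 100uM IBMX and 25uM Ro-20-1724 for 0.5hr at room temperature. cAMP was measured by HTRF competition, 1hr.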

[16] = target: D(2) dopamine receptor (Homo sapiens) (UniProt P14416); assay: Dopamine D2 receptor (DRD2) small molecule agonists, cell-based qHTS assay (AID 1963594); further: nearly all actives have a fitted effect of over 35% in size
D(2) dopamine receptor (Homo sapiens), sequence (P14416 whole entry, looked up): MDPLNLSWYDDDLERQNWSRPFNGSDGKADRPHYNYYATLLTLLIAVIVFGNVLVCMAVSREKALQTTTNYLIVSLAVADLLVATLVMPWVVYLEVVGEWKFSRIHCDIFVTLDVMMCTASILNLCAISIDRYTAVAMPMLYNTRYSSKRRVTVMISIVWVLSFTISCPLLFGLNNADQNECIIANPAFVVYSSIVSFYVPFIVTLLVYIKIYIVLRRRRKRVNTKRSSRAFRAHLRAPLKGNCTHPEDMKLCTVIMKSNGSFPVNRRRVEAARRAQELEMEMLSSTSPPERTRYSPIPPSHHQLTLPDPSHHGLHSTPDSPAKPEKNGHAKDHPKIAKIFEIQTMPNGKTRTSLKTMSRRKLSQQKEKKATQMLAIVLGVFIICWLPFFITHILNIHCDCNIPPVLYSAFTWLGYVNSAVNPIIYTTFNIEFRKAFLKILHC
Summary of the method: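 HEK293 cells stably expressing human DRD2, pre-treated with PDE inhibitor Ro20-1724 (0.1 mM final) and compound 10 min at room temperature, then stimulated with NKH477 (200nM […]) for 30 min. cAMP read by HTRF (665/620 nm).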

[17] = p53 small molecule agonists, cell-based qHTS assay with rat liver microsomes (AID 1963578)
Summary of the method: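 Each plate received p53RE-bla cells, then compound, then rat liver microsomes and NADPH (both 0.5 mg/mL final). Plates were held 16 h at 37 C, and beta-lactamase activity was detected with LiveBLAzer over 2 h.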

[18] = p53 small molecule agonists, cell-based qHTS assay with rat liver microsomes: qHTS cell viability counter screen (AID 1963580); further: nearly all actives have a fitted effect of over 45% in size
Summary of the method: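 Cytotoxicity counter screen: intracellular ATP measured by CellTiter-Glo luminescence in the same wells as the beta-lactamase reporter read, on HCT-116 p53RE-bla cells exposed 16 h at 37 C to compounds with rat liver microsomes and NADPH, each 0.5 mg/mL final.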

[19] = target: D(2) dopamine receptor (Homo sapiens) (UniProt P14416); assay: Dopamine D2 receptor (DRD2) small molecule antagonists, cell-based qHTS assay (AID 1963595; active means well fitted inhibition curve with a large enough effect in the signal ratio in the repeat runs, with a control signal flat; the % refers to the signal ratio)
Summary of the method: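 Antagonism was scored as restored cAMP in HEK293-DRD2 cells. These cells were stimulated with 200 nM NKH477 and 12 nM quinpirole for 30 min at room temperature, in the presence of 0.1 mM Ro20-1724.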

Measured: Potency

CC(C)(C)N
not listed: [17] | [18] | [19]
inactive: all other assays above

CCCCCCCCCCCCCCC1CO1 (stereo not drawn)
not listed: [4] | [7] | [19]
inactive: all other assays above

O=[N+]([O-])c1c(Cl)cc(Cl)cc1Cl
not listed: [3] | [4] | [15]
inactive: all other assays above

COc1cc2nc(N3CCN(C(=O)C4CCCO4)CC3)nc(N)c2cc1OC (stereo not drawn)
not listed: [2] | [8] | [9] | [10] | [11] | [14] | [15]
inactive: all other assays above

CC(Cl)C(Cl)Cl (stereo not drawn)
not listed: [4] | [6] | [7] | [13] | [15]
inactive: all other assays above

CCC(C(=O)O)c1ccc(N2Cc3ccccc3C2=O)cc1 (stereo not drawn)
not listed: [2] | [7] | [10] | [11] | [12] | [13] | [16] | [19]
inactive: all other assays above

O=C(O)C1CCC1
not listed: [2] | [8]
inactive: all other assays above

CC(=O)Nc1ccccc1C
not listed: [5] | [6] | [8]
inactive: all other assays above
